Measured values reported in PubChem BioAssay (EPA / NIEHS).
Several values for one entry are separate records, joined by “and”; a condition that tells them apart may be missing. Equal values may be shown once. Inconclusive results are not listed. A structure can be active in one record and inactive in another. Activity calls are given as the source filed them. The calls were made as follows, unless noted: active = hit-call score of the fitted dose curve at least 0.9, where 1 is the maximum; inconclusive = response in the unintended direction; inactive = score below 0.9.

Tests used:
[1] = read-out: Broad substrate specificity ATP-binding cassette transporter ABCG2 (Homo sapiens) (UniProt Q9UNQ0); experiment: CLD_ABCG2_6hr: CellzDirect (CLD) Gene Expression Assay for ABC Transporter (ABCG2) at 6 hours (AID 2283660)
Outline: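 ABCG2 mRNA induction measured by qNPA chemiluminescence in human primary hepatocyte cultures, 6 h post-dose. Chemicals tested at several concentrations against a 0.2% DMSO vehicle; positive-direction fit relative to DMSO.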

[2] = read-out: xenobiotic metabolism (CYP1A1), CYP1A1 (gene 1543); experiment: CLD_CYP1A1_6hr: CellzDirect (CLD) Gene Expression Assay for xenobiotic metabolism (CYP1A1) at 6 hours (AID 2283661);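 as to AC50: potency for transcript induction above DMSO vehicle baseline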
Outline: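 Read-out 6 h post-dose: qNPA chemiluminescent quantitation of transcript induction against 0.2% DMSO. Cells were cultured primary human hepatocytes from two separate donor preparations; phase-contrast morphology annotated apparent cytotoxicity.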

[3] = read-out: alkyl and aryl transferase (GSTA2), GSTA2 (gene 2939); experiment: CLD_GSTA2_6hr: CellzDirect (CLD) Gene Expression Assay for alkyl and aryl transferase (GSTA2) at 6 hours (AID 2283666)
Outline: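 GSTA2 transcript induction at 6 h, quantified by nuclease protection (qNPA) with chemiluminescent detection, in human liver primary hepatocytes exposed to several compound concentrations with 0.2% DMSO as baseline; phase-contrast morphology annotated apparent cytotoxicity.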

[4] = Tanguay_ZF_120hpf_TR_legacy: (Legacy) Oregon State University Tanguay Lab 120 Hour Post-fertilization zebrafish Assay for Touch Response (AID 2283667)
Outline: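 Binary touch-response call at 120 hpf, analysed as gain of signal versus DMSO baseline. Wild-type 5D larvae, static exposure at 28C, 0.64% DMSO final; 5uM trimethyltin chloride as positive control.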

[5] = read-out: xenobiotic metabolism (CYP1A1), CYP1A1 (gene 1543); experiment: CLD_CYP1A1_24hr: CellzDirect (CLD) Gene Expression Assay for xenobiotic metabolism (CYP1A1) at 24 hours (AID 2283673);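 also: CYP1A1 mRNA level by quantitative nuclease protection with chemiluminescence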
Outline: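 Transcript levels were read at 24 h by qNPA chemiluminescence in human liver primary cells. Cells got daily fresh dosing at multiple concentrations (vehicle 0.2% DMSO). Induction fitted upward against DMSO; phase-contrast cytotoxicity annotated.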

[6] = CLD_ACTIN_24hr: CellzDirect (CLD) Gene Expression Assay for Baseline Control (Actin) at 24 hours (AID 2283670)
Outline: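 This 24 h qNPA (S1 nuclease protection, chemiluminescence) actin transcript readout in cultured human liver primary cells serves as baseline control. Signal is fitted upward relative to 0.2% DMSO; chemicals tested at multiple concentrations across two donor preparations.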

[7] = test system: Thyroperoxidase (TPO), gene 54314; experiment: CCTE_Simmons_AUR_rTPO: CCTE's Amplex UltraRed Assay for Thyroperoxidase (TPO) Inhibition, Simmons Lab (AID 2283662);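 as to AC50: potency for loss of signal meaning inhibition of peroxidase activity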
Outline: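 Rat thyroid microsomal TPO + 25 uM AUR in 200 mM K phosphate; cpd 5 nM–87.5 uM [final], 8 conc, 0.5% DMSO; 300 uM H2O2 starts rxn; 37C dark 30 min; endpoint FI 544/590 nm; n=3.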

[8] = read-out: Cytochrome P450 (CYP24A1_1), CYP24A1 (gene 1591); experiment: LTEA_HepaRG_CYP24A1_1: Life Technologies and Expression Analysis (LTEA) Assay for Cytochrome P450 (CYP24A1_1) using HepaRG (AID 2283671; active = hit-call score of the fitted dose curve at least 0.9, where 1 is the maximum; inactive = score below 0.9); conditions: mRNA level, 48 h; actives raise or lower the signal
Outline: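 Readout is CYP24A1 transcript level by qRT-PCR, normalized to three housekeeping genes, with gain or loss of signal fitted against 0.5% DMSO. Human HepaRG cells received compound for 48 h at up to 100 uM.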

[9] = CCTE_Simmons_CellTiterGLO_HEK293T: Viability Assessment in CCTE's Assays for Thyroperoxidase (TPO) Inhibition, Simmons Lab (AID 2283665);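 as to AC50: cells exposed to compound for 24 h before readout; actives reduce ATP signal below DMSO vehicle meaning cytotoxicity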
Outline: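 ATP depletion measured in HEK293T cells after 24 h dosing (8 concentrations, 5 nM–87.5 uM final; DMSO 0.5%) using CellTiter-Glo luminescence; curves fit for loss of signal against DMSO baseline.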

[10] = read-out: glucuronosyltransferase (UGT1A1), UGT1A1 (gene 54658); experiment: CLD_UGT1A1_6hr: CellzDirect (CLD) Gene Expression Assay for glucuronosyltransferase (UGT1A1) at 6 hours (AID 2283672)
Outline: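 UGT1A1 mRNA induction, read by quantitative nuclease protection assay, 6 h after dosing primary human hepatocytes (two donors, 0.2% DMSO vehicle). Gain of signal fitted relative to vehicle.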

Sequence of Broad substrate specificity ATP-binding cassette transporter ABCG2 (Homo sapiens) (Q9UNQ0 whole entry, looked up): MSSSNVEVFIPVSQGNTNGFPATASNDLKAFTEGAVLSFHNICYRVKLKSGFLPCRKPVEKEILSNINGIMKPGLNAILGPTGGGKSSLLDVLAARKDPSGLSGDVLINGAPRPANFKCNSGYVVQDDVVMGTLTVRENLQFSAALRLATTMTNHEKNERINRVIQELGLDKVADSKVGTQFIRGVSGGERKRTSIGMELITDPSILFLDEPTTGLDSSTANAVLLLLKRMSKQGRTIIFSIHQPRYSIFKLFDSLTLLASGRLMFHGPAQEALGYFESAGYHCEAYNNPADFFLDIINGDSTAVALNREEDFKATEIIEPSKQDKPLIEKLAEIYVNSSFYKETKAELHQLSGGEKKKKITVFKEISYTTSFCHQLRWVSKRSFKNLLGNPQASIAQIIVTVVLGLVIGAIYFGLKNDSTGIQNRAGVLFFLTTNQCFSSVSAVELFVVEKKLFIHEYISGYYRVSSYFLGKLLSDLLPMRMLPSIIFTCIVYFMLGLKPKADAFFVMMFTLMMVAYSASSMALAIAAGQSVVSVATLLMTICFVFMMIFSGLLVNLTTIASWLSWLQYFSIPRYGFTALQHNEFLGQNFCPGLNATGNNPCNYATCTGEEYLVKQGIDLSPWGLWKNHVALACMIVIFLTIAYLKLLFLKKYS

CCc1ccc(C(=O)NN(C(=O)c2cc(C)cc(C)c2)C(C)(C)C)cc1
outcome [1]: inactive
AC50 [2]: 7.56 µM (active)
outcome [3]: inactive
outcome [4]: inactive
AC50 [5]: 9.97 µM (active)

O=C(O)COc1ccc(Cl)cc1Cl
outcome [1]: inactive
AC50 [2]: 0.459 µM (active)
outcome [3]: inactive
outcome [4]: inactive
outcome [6]: inactive
outcome [5]: inactive

CCC(C)(NC(=O)c1cc(Cl)c(C)c(Cl)c1)C(=O)CCl (configuration not stated)
outcome [1]: inactive
outcome [2]: inactive
outcome [3]: inactive
AC50 [4]: 57.8 µM (active)
outcome [5]: inactive

CC(C)N(C(=O)COc1nnc(C(F)(F)F)s1)c1ccc(F)cc1
outcome [1]: inactive
outcome [2]: inactive
outcome [7]: inactive
outcome [4]: inactive
outcome [6]: inactive
outcome [5]: inactive

CC(C)(C)C(O)/C(=C\c1ccc(Cl)cc1Cl)n1cncn1 (configuration not stated)
outcome [1]: inactive
AC50 [2]: 1.89 µM (active)
outcome [3]: inactive
outcome [4]: inactive
AC50 [5]: 6.46 µM (active)

CCCN(CCC)c1c([N+](=O)[O-])cc(C(F)(F)F)cc1[N+](=O)[O-]
outcome [1]: inactive
AC50 [2]: 3.69 µM (active)
outcome [3]: inactive
outcome [4]: inactive
outcome [8]: inactive
AC50 [5]: 8.5 µM (active)

O=[N+]([O-])c1c(Cl)c(Cl)c(Cl)c(Cl)c1Cl
outcome [1]: inactive
outcome [2]: inactive
outcome [3]: inactive
outcome [4]: inactive
outcome [6]: inactive
AC50 [5]: 20 µM (active)

CC(C)OC(=O)Nc1cccc(Cl)c1
outcome [1]: inactive
AC50 [2]: 3.3 µM (active)
outcome [3]: inactive
outcome [4]: inactive
AC50 [5]: 5.63 µM (active)

O=[N+]([O-])/N=C1\NCCN1Cc1ccc(Cl)nc1
outcome [1]: inactive
outcome [2]: inactive
outcome [3]: inactive
outcome [4]: inactive
outcome [6]: inactive
outcome [5]: inactive

N#Cc1c(Cl)c(Cl)c(Cl)c(C#N)c1Cl
AC50 [1]: 20 µM (active)
AC50 [2]: 36.8 µM (active)
outcome [3]: inactive
outcome [8]: inactive

CC(C)(C)C(O)C(Oc1ccc(Cl)cc1)n1cncn1 (configuration not stated)
outcome [1]: inactive
AC50 [2]: 1.55 µM (active)
outcome [3]: inactive
AC50 [4]: 41.5 µM (active) and 65.4 µM (active)
outcome [4]: inactive
AC50 [5]: 2.22 µM (active)

CC1(c2ccc(Oc3ccccc3)cc2)OC(=O)N(Nc2ccccc2)C1=O (configuration not stated)
outcome [1]: inactive
outcome [2]: inactive
AC50 [7]: 2.45 µM (active)
AC50 [9]: 20.2 µM (active)
outcome [3]: inactive
outcome [4]: inactive
outcome [6]: inactive
AC50 [5]: 3.89 µM (active)

COC(=O)c1ccccc1S(=O)(=O)NC(=O)N(C)c1nc(C)nc(OC)n1
outcome [1]: inactive
AC50 [2]: 20 µM (active)
outcome [3]: inactive
outcome [6]: inactive
outcome [5]: inactive

CNC(=O)/C=C(\C)OP(=O)(OC)OC
outcome [1]: inactive
outcome [2]: inactive
AC50 [7]: 39.1 µM (active)
outcome [9]: inactive
outcome [4]: inactive
outcome [10]: inactive
outcome [5]: inactive

O=C(O)CCCOc1ccc(Cl)cc1Cl
outcome [1]: inactive
outcome [2]: inactive
outcome [3]: inactive
outcome [4]: inactive
outcome [6]: inactive

CNC(=O)Oc1cccc(N=CN(C)C)c1
outcome [1]: inactive
outcome [2]: inactive
AC50 [7]: 19.8 µM (active)
outcome [9]: inactive
outcome [3]: inactive
outcome [4]: inactive
outcome [6]: inactive

COP(=S)(OC)Oc1ccc([N+](=O)[O-])cc1
outcome [1]: inactive
AC50 [2]: 2.88 µM (active)
AC50 [7]: 4.82 µM (active)
outcome [9]: inactive
outcome [4]: inactive
AC50 [5]: 4.2 µM (active)

N#CN
outcome [1]: inactive
outcome [2]: inactive
AC50 [7]: 2.93 µM (active)
outcome [9]: inactive
outcome [3]: inactive
outcome [4]: inactive
outcome [6]: inactive

COP(=O)(OC)OC=C(Cl)Cl
outcome [1]: inactive
AC50 [2]: 1.9 µM (active)
AC50 [7]: 21 µM (active)
outcome [9]: inactive
outcome [4]: inactive
outcome [6]: inactive
outcome [5]: inactive

CN1CSC(=S)N(C)C1
outcome [1]: inactive
outcome [2]: inactive
AC50 [7]: 6.52 µM (active)
outcome [9]: inactive
outcome [3]: inactive
outcome [4]: inactive
outcome [6]: inactive
outcome [8]: inactive
AC50 [5]: 3.9 µM (active)

CCOCN(C(=O)CCl)c1c(C)cccc1CC
outcome [1]: inactive
outcome [2]: inactive
outcome [3]: inactive
outcome [4]: inactive
AC50 [5]: 1.99 µM (active)

C[C@H]1[C@H](c2ccc(Cl)cc2)SC(=O)N1C(=O)NC1CCCCC1
outcome [1]: inactive
outcome [2]: inactive
outcome [3]: inactive
outcome [4]: inactive
AC50 [5]: 3.97 µM (active)

Oc1ccc(Cl)cc1Cc1ccccc1
outcome [1]: inactive
outcome [2]: inactive
AC50 [7]: 12.7 µM (active)
outcome [3]: inactive
outcome [4]: inactive
outcome [6]: inactive
